Test results: PubChem BioAssay (NCI)
This is part of a sample that, as a whole, favours compounds with a hit. Of some 79,000 tested, about 15% had one in any assay. The source made the active and inactive calls. Cut-off read from the data, not from the text of the source: active = growth inhibition above about 70%; inactive = the rest.

Experiments:
[1] = NCI Yeast Anticancer Drug Screen. Data for the mec2-1 strain (AID 157); conditions: S. cerevisiae mec2-1 strain, active compounds read high
How it was run: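 Compounds were applied to mec2-1 yeast cells. Their growth was then compared with that of vehicle-treated cultures to give growth inhibition.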

[2] = NCI Yeast Anticancer Drug Screen. Data for the rad14 strain (AID 159);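 note: 0% = growth of vehicle-treated control cultures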; conditions: S. cerevisiae rad14 strain growth inhibition, active compounds read high
How it was run: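 Here, inhibition of yeast growth was measured after compound exposure, using a strain with a genetic defect in DNA damage repair and vehicle-treated cultures as the reference.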

[3] = NCI Yeast Anticancer Drug Screen. Data for the sgs1 mgt1 strain (AID 161);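 note: 0% = growth of cultures given vehicle only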; conditions: S. cerevisiae sgs1 mgt1 strain, active compounds read high
How it was run: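 This yeast growth screen uses a strain with defined DNA-repair lesions; compound-treated growth is compared with vehicle-treated growth.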

[4] = NCI Yeast Anticancer Drug Screen. Data for the CLN2oe strain (AID 163);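 note: 0% = growth of vehicle-only control cultures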; conditions: S. cerevisiae CLN2oe strain, active compounds read high
How it was run: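 Cells of an engineered yeast line with disturbed cell-cycle regulation are treated with compound. Inhibition of growth is then calculated relative to the vehicle-treated reference.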

[5] = NCI Yeast Anticancer Drug Screen. Data for the cln2 rad14 strain (AID 165);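 note: 0% = growth equal to vehicle treated cultures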; conditions: S. cerevisiae cln2 rad14 strain, active compounds read high
How it was run: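 Strain: cln2 rad14 yeast, altered in cell cycle control and DNA damage repair. Read-out: growth inhibition vs vehicle.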

[6] = NCI Yeast Anticancer Drug Screen. Data for the bub3 strain (AID 167); conditions: S. cerevisiae bub3 mutant strain, active compounds read high
How it was run: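 Whole-cell yeast assay. The mutant strain was incubated with compounds, and growth inhibition was determined by comparison with vehicle-treated cells.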

[7] = NCI Yeast Anticancer Drug Screen. Data for the wt2 strain (AID 169);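 note: 0% = growth of vehicle-treated yeast cultures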; conditions: S. cerevisiae wt2 strain growth inhibition, active compounds read high
How it was run: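 Growth of compound-treated yeast is measured and expressed as inhibition relative to vehicle-only controls.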

[8] = NCI Yeast Anticancer Drug Screen. Data for the mlh1 strain (AID 171);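 note: 0% = growth of vehicle-treated control cultures of the same strain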; conditions: S. cerevisiae mlh1 strain growth inhibition, active compounds read high
How it was run: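 Test agents were incubated with yeast bearing a defined DNA damage repair or cell cycle control alteration; values are growth inhibition normalised to vehicle-treated cultures.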

[9] = NCI Yeast Anticancer Drug Screen. Data for the sgs1 strain (AID 173);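 note: 0% = growth of vehicle-only control cultures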; conditions: S. cerevisiae sgs1 mutant, active compounds read high
How it was run: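 Strain with an altered DNA repair or cell cycle pathway exposed to compound. Growth then measured. Value = inhibition versus vehicle control.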

[10] = NCI Yeast Anticancer Drug Screen. Data for the mlh1 rad18 strain (AID 175); conditions: S. cerevisiae mlh1 rad18 strain growth inhibition, active compounds read high
How it was run: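 A repair-deficient yeast strain is exposed to test compound, and growth is scored relative to vehicle-treated controls.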

[11] = NCI Yeast Anticancer Drug Screen. Data for the rad18 strain (AID 177); conditions: S. cerevisiae rad18 mutant growth inhibition, active compounds read high
How it was run: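 DNA-repair-defective yeast; compound treatment; growth inhibition scored against vehicle.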

[12] = NCI Yeast Anticancer Drug Screen. Data for the rad52 strain (AID 147);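 note: 0% = growth of vehicle-treated control cultures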; conditions: S. cerevisiae rad52 mutant growth inhibition, active compounds read high
How it was run: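 Growth of repair-deficient yeast cells was compared between compound-treated and vehicle-treated cultures to give percent inhibition.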

[13] = NCI Yeast Anticancer Drug Screen. Data for the wt1 strain (AID 149);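 note: 0% = growth of vehicle-treated wt1 cultures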; conditions: S. cerevisiae wt1 strain (SPY 50644) growth inhibition, active compounds read high
How it was run: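 Measured: growth of wt1 yeast under compound versus vehicle treatment, reported as inhibition.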

[14] = NCI Yeast Anticancer Drug Screen. Data for the rad50EPP+ strain (AID 151);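 note: 0% = growth of vehicle-treated control cultures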; conditions: S. cerevisiae rad50 mutant strain, active compounds read high
How it was run: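 Measured: growth inhibition of rad50EPP+ yeast. Reference: vehicle-treated controls. Screen uses strains with defined genetic alterations in DNA damage repair or cell cycle control.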

[15] = NCI Yeast Anticancer Drug Screen. Data for the mgt1 strain (AID 153); conditions: S. cerevisiae mgt1 mutant growth inhibition, active compounds read high
How it was run: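 Compounds were applied to mgt1 mutant yeast, and growth was then compared against vehicle-treated control cultures to give percent inhibition.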

[16] = NCI Yeast Anticancer Drug Screen. Data for the rad50 strain (AID 155);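 note: 0% = growth of vehicle-only cultures of the same strain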; conditions: S. cerevisiae rad50 strain growth inhibition, active compounds read high
How it was run: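 Growth of the mutant yeast was measured after compound exposure and referenced to vehicle-treated cultures.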

[17] = at 5.0 µM (retest, dose inferred, filed as 0.5)
[18] = at 50.0 µM (retest, dose inferred, filed as 5.0)

Measured: growth inhibition

Cn1c2nc3ccccc3c-2nc2ccccc21
active: [1]; at 11.0 µM 87% | [1]; at 33.0 µM 97% | [1]; [18] 98% | [1]; at 50.0 µM 96% | [1]; at 100.0 µM 98% | [2]; at 11.0 µM 82% | [2]; at 33.0 µM 97% | [2]; at 100.0 µM 98% | [3]; [18] 95% | [3]; at 50.0 µM 97.9% | [4]; at 11.0 µM 91% | [4]; at 33.0 µM 97% | [4]; at 100.0 µM 97% | [5]; [18] 96% | [5]; at 50.0 µM 96.2% | [6]; at 11.0 µM 88% | [6]; at 33.0 µM 96% | [6]; [18] 97% | [6]; at 50.0 µM 98.2% | [6]; at 100.0 µM 94% | [7]; at 11.0 µM 83% | [7]; at 33.0 µM 96% | [7]; at 100.0 µM 96% | [8]; at 11.0 µM 91% | [8]; at 33.0 µM 97% | [8]; at 100.0 µM 97% | [9]; at 11.0 µM 88% | [9]; at 33.0 µM 97% | [9]; at 100.0 µM 97% | [10]; [18] 98% | [10]; at 50.0 µM 98.1% | [11]; at 11.0 µM 90% | [11]; at 33.0 µM 97% | [11]; at 100.0 µM 93%
inactive: [1]; [17] 33% | [2]; at 1.2 µM 8% | [2]; at 3.7 µM 31% | [3]; [17] 39% | [4]; at 1.2 µM 19% | [4]; at 3.7 µM 46% | [5]; [17] 32% | [6]; at 1.2 µM -5% | [6]; at 3.7 µM 22% | [6]; [17] 16% | [7]; at 1.2 µM 7% | [7]; at 3.7 µM 33% | [8]; at 1.2 µM 9% | [8]; at 3.7 µM 46% | [9]; at 1.2 µM 8% | [9]; at 3.7 µM 42% | [10]; [17] 45% | [11]; at 1.2 µM 8% | [11]; at 3.7 µM 42%

CC(=O)[C@]1(O)Cc2c(O)c3c(c(O)c2[C@@H](OC2CC(N)C(O)C(C)O2)C1)C(=O)c1c(OCc2ccccc2)cccc1C3=O (stereo not given in full)
inactive: [12]; at 1.2 µM 21% | [12]; at 3.7 µM 40% | [12]; at 11.0 µM 59% | [13]; at 1.2 µM -9% | [13]; at 3.7 µM -4% | [13]; at 11.0 µM 5% | [13]; at 33.0 µM -4% | [13]; at 100.0 µM 7% | [14]; at 1.2 µM 18% | [14]; at 3.7 µM 21% | [14]; at 11.0 µM 28% | [14]; at 33.0 µM 46% | [14]; at 100.0 µM 65% | [15]; at 1.2 µM -2% | [15]; at 3.7 µM 8% | [15]; at 11.0 µM 5% | [15]; at 33.0 µM 14% | [15]; at 100.0 µM 43% | [16]; at 1.2 µM 14% | [16]; at 3.7 µM 24% | [16]; [17] 9% | [16]; at 11.0 µM 44% | [1]; at 1.2 µM 4% | [1]; at 3.7 µM -10% | [1]; [17] -9% | [1]; at 11.0 µM -1% | [1]; at 33.0 µM 2% | [1]; [18] 24% | [1]; at 50.0 µM 12.4% | [1]; at 100.0 µM 28% | [2]; at 1.2 µM 7% | [2]; at 3.7 µM 18% | [2]; at 11.0 µM 18% | [2]; at 33.0 µM 27% | [2]; at 100.0 µM 51% | [3]; [17] 11% | [3]; [18] 46% | [3]; at 50.0 µM 9.95% | [4]; at 1.2 µM 5% | [4]; at 3.7 µM 16% | [4]; at 11.0 µM 27% | [4]; at 33.0 µM 30% | [4]; at 100.0 µM 31% | [5]; [17] 4% | [5]; [18] 35% | [5]; at 50.0 µM -1.65% | [6]; at 1.2 µM -2% | [6]; at 3.7 µM 1% | [6]; [17] 10% | [6]; at 11.0 µM 5% | [6]; at 33.0 µM 18% | [6]; [18] 36% | [6]; at 50.0 µM 17.4% | [6]; at 100.0 µM 33% | [7]; at 1.2 µM -69% | [7]; at 3.7 µM -65% | [7]; at 11.0 µM -53% | [7]; at 33.0 µM -16% | [8]; at 1.2 µM -2% | [8]; at 3.7 µM -1% | [8]; at 11.0 µM 6% | [8]; at 33.0 µM 23% | [8]; at 100.0 µM 61% | [11]; at 1.2 µM 2% | [11]; at 3.7 µM 7% | [11]; at 11.0 µM 9% | [11]; at 33.0 µM 20% | [11]; at 100.0 µM 55%
active: [12]; at 33.0 µM 79% | [12]; at 100.0 µM 94% | [16]; at 33.0 µM 71% | [16]; [18] 83% | [16]; at 50.0 µM 72.8% | [16]; at 100.0 µM 92% | [7]; at 100.0 µM 92%

CCN(CC)CCNC(=O)c1nn(-c2ccc(Cl)cc2)c2c1CCc1cc(OC)ccc1-2
inactive: [12]; at 1.2 µM -16% | [12]; at 3.7 µM 13% | [12]; at 11.0 µM 26% | [12]; at 33.0 µM 40% | [13]; at 1.2 µM 10% | [13]; at 3.7 µM 22% | [13]; at 11.0 µM 25% | [13]; at 33.0 µM 24% | [13]; at 100.0 µM 58% | [14]; at 1.2 µM 18% | [14]; at 3.7 µM 32% | [14]; at 11.0 µM 43% | [14]; at 33.0 µM 44% | [14]; at 100.0 µM 56% | [15]; at 1.2 µM 12% | [15]; at 3.7 µM 10% | [15]; at 11.0 µM 8% | [15]; at 33.0 µM 12% | [16]; at 1.2 µM 6% | [16]; at 3.7 µM 5% | [16]; [17] 1% | [16]; at 11.0 µM 17% | [16]; at 33.0 µM 59% | [16]; at 50.0 µM 59.2% | [1]; at 1.2 µM -10% | [1]; at 3.7 µM -2% | [1]; [17] -16% | [1]; at 11.0 µM 4% | [1]; at 33.0 µM 0% | [1]; [18] 54% | [1]; at 50.0 µM 66.4% | [2]; at 1.2 µM -1% | [2]; at 3.7 µM 2% | [2]; at 11.0 µM 10% | [2]; at 33.0 µM 24% | [3]; [17] 15% | [3]; at 50.0 µM 67.5% | [4]; at 1.2 µM -12% | [4]; at 3.7 µM 11% | [4]; at 11.0 µM 6% | [4]; at 33.0 µM 5% | [5]; [17] 2% | [5]; [18] 39% | [5]; at 50.0 µM 28.8% | [6]; at 1.2 µM 9% | [6]; at 3.7 µM 9% | [6]; [17] 8% | [6]; at 11.0 µM 10% | [6]; at 33.0 µM 13% | [6]; at 50.0 µM 58.7% | [7]; at 1.2 µM -11% | [7]; at 3.7 µM -1% | [7]; at 11.0 µM -8% | [7]; at 33.0 µM 8% | [8]; at 1.2 µM 13% | [8]; at 3.7 µM 17% | [8]; at 11.0 µM 10% | [8]; at 33.0 µM 0% | [9]; at 1.2 µM 3% | [9]; at 3.7 µM 2% | [9]; at 11.0 µM 8% | [9]; at 33.0 µM 14% | [10]; [17] -1%
active: [12]; at 100.0 µM 94% | [15]; at 100.0 µM 81% | [16]; [18] 80% | [16]; at 100.0 µM 95% | [1]; at 100.0 µM 73% | [2]; at 100.0 µM 92% | [3]; [18] 80% | [4]; at 100.0 µM 80% | [6]; [18] 77% | [6]; at 100.0 µM 83% | [7]; at 100.0 µM 96% | [8]; at 100.0 µM 87% | [9]; at 100.0 µM 90% | [10]; [18] 81%
